For seven compounds, Potency results are on record in PubChem BioAssay (Tox21).

The nature of assay [1]: Nuclear factor erythroid 2-related factor 2/antioxidant responsive element (Nrf2/ARE) small molecule agonists: qHTS cell viability counter screen in human keratinocytes (AID 1919968; active means well fitted curve in the direction sought with a large enough effect in the repeat runs; an effect the other way counts as inactive or inconclusive; further: nearly all actives have a fitted effect of over 55% in size; further: potency means the concentration at half of the fitted maximal effect). The method in brief: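 After a 5 h attachment period, ARE-reporter keratinocytes were dosed with compounds in DMSO and then cultured 23 h at 37 C. Cell viability came from CellTiter-Fluor signal read after a further 1 h.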
Background: qHTS replaces the single test concentration by a dilution series.

The target of assay [2] is Gonadotropin-releasing hormone receptor (Homo sapiens) (UniProt P30968). In words: Human gonadotropin-releasing hormone receptor (GnRHR) small molecule agonists, calcium flux assay in GnRHR-HEK293 cells (AID 1920063). Further: nearly all actives have a fitted effect of over 35% in size. The method in brief:
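We seeded human GnRHR-expressing HEK293 cells for 18 hours, loaded them with calcium dye for an hour at 37 C, added test compounds, and recorded fluorescence intensity kinetically for three minutes.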
In general terms: Calcium assays in cells follow changes in intracellular calcium, usually with a dye or a luminescent sensor.

The target in assay [3] is KiSS-1 receptor (Homo sapiens) (UniProt Q969F8). In words: Human kisspeptin (KISS1R) small molecule agonists, calcium flux assay in KISS1R-HEK293 cells (AID 1920064; active means well fitted curve in the direction sought with a large enough effect in the repeat runs; an effect the other way counts as inactive or inconclusive). In outline:
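Kinetic calcium assay, 1 s sampling over 3 min at Ex/Em 480/540, in HEK293 cells engineered with human KISS1R; compounds delivered in DMSO after 1 h dye loading.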

The nature of assay [4]: G protein-coupled receptor (GPCR) small molecule agonists, calcium flux assay: HEK293 wild type cell line counter screen (AID 1920065). The method in brief: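 Calcium-sensitive dye, loaded 1 h at 37 C into cells cultured 18 h, reports compound-evoked calcium release as fluorescence (Ex/Em 480/540), measured over 3 min. Agonist mode; 15-point titrations, triplicate.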
Assay [5] is described as follows: p53 small molecule agonists, cell-based qHTS assay with human liver microsomes (AID 1963577). In outline: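 Compounds act here after metabolic activation: human liver microsomes and NADPH, both at 0.5 mg/mL final, were co-added to p53RE-bla cells. Incubation ran 16 h at 37 C, followed by LiveBLAzer detection.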
Assay [6] in a line: p53 small molecule agonists, cell-based qHTS assay with rat liver microsomes (AID 1963578). In outline: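 Read-out is beta-lactamase reporter fluorescence (LiveBLAzer, 2 h, room temperature, dark) in p53RE-bla cells treated 16 h at 37 C with compound, rat liver microsomes and NADPH, both 0.5 mg/mL final.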
Assay [7] can be described thus: p53 small molecule agonists, cell-based qHTS assay with human liver microsomes: qHTS cell viability counter screen (AID 1963579). Further: nearly all actives have a fitted effect of over 45% in size. The method in brief: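 Cells carrying the p53 response-element beta-lactamase reporter are treated for 16 h at 37 C with test compounds in the presence of human liver microsomes and NADPH (both 0.5 mg/mL final); ATP-based CellTiter-Glo luminescence then reports viability.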

The nature of assay [8]: p53 small molecule agonists, cell-based qHTS assay with rat liver microsomes: qHTS cell viability counter screen (AID 1963580). Further: nearly all actives have a fitted effect of over 45% in size. The method in brief: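 p53RE-bla HCT-116 cells (4,000/well) rested 5 h at 37 C, then given Tox21 compounds in DMSO with rat liver microsomes (0.5 mg/mL final) plus NADPH (0.5 mg/mL final) for 16 h at 37 C. Viability read by CellTiter-Glo luminescence after 30 min at room temperature.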

The nature of assay [9]: p53 small molecule agonists, cell-based qHTS assay: qHTS cell viability counter screen (AID 1963581). Further: nearly all actives have a fitted effect of over 45% in size. Further: potency means the concentration at half of the fitted maximal effect. In outline:
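Following 5 h attachment, HCT-116 p53RE-bla cells took up compound for 16 h at 37 C; the reporter was read with B/G FRET substrate (2 h RT), and viability then via CellTiter-Glo ATP luminescence.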

Assay [10] in a line: p53 small molecule agonists, cell-based qHTS assay (AID 1963582; active means well fitted activation curve with a large enough effect in the signal ratio in the repeat runs, not every such curve was filed as active; the % refers to the signal ratio). The method in brief: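 In this cell-based concentration-response screen, a p53 response element drives beta-lactamase; cells received DMSO-borne compounds after 5 h culture and were incubated a further 16 h before FRET substrate development.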
Assay [11] deals with 5-hydroxytryptamine receptor 2A (Homo sapiens) (UniProt P28223). As to the kind of experiment: 5-hydroxytryptamine receptor 2A (HTR2A) small molecule antagonists, cell-based qHTS assay (AID 1963586). Further: nearly all actives have a fitted effect of over 45% in size. The method in brief: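 Antagonist-mode intracellular calcium assay: DOI (4 nM) added after 5 min compound pre-incubation at room temperature to dye-loaded HTR2A-CHO cells. Fluorescence followed for 3 min, sampled every second.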

For assay [12] the target is unchanged. As to the kind of experiment: 5-hydroxytryptamine receptor 2A (HTR2A) small molecule agonists, cell-based qHTS assay (AID 1963587). Further: nearly all actives have a fitted effect of over 30% in size. The method in brief:
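HTR2A-CHO cells, plated 18 h at 37 C/5% CO2, dye-loaded 1 h at 37 C; compounds in DMSO added by pin tool (agonist mode). Intracellular calcium flux read as kinetic fluorescence on FDSS over 2 min at 1 s intervals.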

The target in assay [13] is Muscarinic acetylcholine receptor M1 (Homo sapiens) (UniProt P11229). In words: Cholinergic receptor muscarinic 1 (CHRM1) small molecule antagonists, cell-based qHTS assay (AID 1963588). Further: nearly all actives have a fitted effect of over 40% in size. Further: potency means the concentration at half of the fitted maximal effect. The method in brief:
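CHRM1-CHO calcium-flux assay, antagonist mode. Cells were seeded 18 h, dye-loaded 1 h at 37 C and given compound for 5 min at RT, then acetylcholine was added at 50nM. FDSS fluorescence was read 3 min; 15 concentrations, three runs.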

Assay [14] can be described thus: cAMP Responsive Elements (CRE) small molecule agonists, cell-based qHTS assay (AID 1963590). In outline: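 A CRE-responsive beta-lactamase reporter in HEK 293T cells was used. Treatment ran 3 h at 37 C; detection used LiveBLAzer B/G FRET substrate for 2 h at room temperature.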
Assay [15] can be described thus: cAMP Responsive Elements (CRE) small molecule antagonists, cell-based qHTS assay (AID 1963591; active means well fitted inhibition curve with a large enough effect in the signal ratio in the repeat runs, not every such curve was filed as active; the % refers to the signal ratio). In outline: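 HEK293T cells carrying a CRE-driven beta-lactamase reporter receive compound and NKH477 (0.25 uM final) for 3 h. Fluorescence from LiveBLAzer B/G FRET substrate is read after 2 h at room temperature.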
For assay [16], the target named is Beta-2 adrenergic receptor (Homo sapiens) (UniProt P07550). In words: Adrenergic beta2 receptor (ADRB2) small molecule antagonists, cell-based qHTS assay (AID 1963592). Further: series mostly up to about 92 µM; nearly all actives have a fitted effect of over 50% in size. In outline:
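Cells (CHO, stable ADRB2 overexpression) incubated 18-20hr at 37C; compounds added from DMSO; agonist mix (1nM isoproterenol, 100uM IBMX, 25uM Ro-20-1724) added; 0.5hr RT; d2-cAMP and anti-cAMP-cryptate added; 1hr RT; 665/615 nm read.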

Assay [17] shares this target. As to the kind of experiment: Adrenergic beta2 receptor (ADRB2) small molecule agonists, cell-based qHTS assay (AID 1963593).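 Further: CHO cells stably overexpressing human ADRB2.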 The method in brief: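 CHO cells stably over-expressing ADRB2 were plated overnight at 37C, then dosed with compounds plus a stimulation mix containing 100uM IBMX and 25uM Ro-20-1724 for 0.5hr at room temperature. cAMP was measured by HTRF competition, 1hr.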

The target of assay [18] is D(2) dopamine receptor (Homo sapiens) (UniProt P14416). In words: Dopamine D2 receptor (DRD2) small molecule agonists, cell-based qHTS assay (AID 1963594). Further: nearly all actives have a fitted effect of over 35% in size. In outline:
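HEK293 cells stably expressing DRD2 were cultured 24 h at 37 C, then given Ro20-1724 (0.1 mM final) and compounds for 10 min at room temperature. NKH477 (200nM) was then added for 30 min. cAMP was read by HTRF.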

The target is the same in assay [19]. As to the kind of experiment: Dopamine D2 receptor (DRD2) small molecule antagonists, cell-based qHTS assay (AID 1963595; active means well fitted inhibition curve with a large enough effect in the signal ratio in the repeat runs, with a control signal flat; the % refers to the signal ratio). In outline:
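In this cell-based antagonist screen, compounds act for 10 min at room temperature before a 30 min challenge with 12 nM quinpirole and 200 nM NKH477. cAMP is quantified by HTRF competition in DRD2-HEK293 cells containing 0.1 mM Ro20-1724.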

Assay [20] concerns the target Muscarinic acetylcholine receptor M1 (Homo sapiens) (UniProt P11229). As to the kind of experiment: Cholinergic receptor muscarinic 1 (CHRM1) small molecule agonists, cell-based qHTS assay (AID 1963589). Further: nearly all actives have a fitted effect of over 35% in size. The method in brief:
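Measures agonist-induced intracellular calcium rise. Stable human CHRM1 CHO line, 1 h dye load at 37 C, compounds from DMSO, kinetic fluorescence read.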

Each structure is given as a SMILES string. A number with no mark means an inactive call. Inconclusive results are not listed. Activity calls are given as the source filed them. Unless noted, the call rests on the fitted dose curve.

Sequence of D(2) dopamine receptor (Homo sapiens) (P14416 whole entry, looked up): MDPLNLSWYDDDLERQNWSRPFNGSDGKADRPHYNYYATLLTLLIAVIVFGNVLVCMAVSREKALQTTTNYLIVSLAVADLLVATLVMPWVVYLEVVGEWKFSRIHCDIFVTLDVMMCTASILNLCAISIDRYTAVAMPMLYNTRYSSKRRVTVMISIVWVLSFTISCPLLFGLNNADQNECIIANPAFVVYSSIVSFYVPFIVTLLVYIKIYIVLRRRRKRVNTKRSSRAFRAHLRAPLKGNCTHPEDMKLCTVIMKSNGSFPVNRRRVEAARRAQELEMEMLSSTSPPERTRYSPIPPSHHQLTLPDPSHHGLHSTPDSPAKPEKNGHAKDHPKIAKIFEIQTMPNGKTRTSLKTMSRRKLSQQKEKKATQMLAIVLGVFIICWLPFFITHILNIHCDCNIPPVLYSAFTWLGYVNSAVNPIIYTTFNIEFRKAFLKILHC
Sequence of Beta-2 adrenergic receptor (Homo sapiens) (P07550 whole entry, looked up): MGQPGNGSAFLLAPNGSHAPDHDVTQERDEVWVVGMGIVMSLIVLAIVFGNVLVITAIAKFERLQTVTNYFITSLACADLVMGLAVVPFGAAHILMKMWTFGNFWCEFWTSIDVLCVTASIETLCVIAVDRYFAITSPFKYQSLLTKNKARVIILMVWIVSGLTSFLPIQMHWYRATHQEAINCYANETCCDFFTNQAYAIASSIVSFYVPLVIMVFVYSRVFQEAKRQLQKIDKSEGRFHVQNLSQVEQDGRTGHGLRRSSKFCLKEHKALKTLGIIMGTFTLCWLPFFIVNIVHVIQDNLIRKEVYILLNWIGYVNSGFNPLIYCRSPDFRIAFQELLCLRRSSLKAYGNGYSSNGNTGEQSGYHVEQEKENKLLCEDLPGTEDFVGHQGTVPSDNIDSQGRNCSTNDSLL
Sequence of Gonadotropin-releasing hormone receptor (Homo sapiens) (P30968 whole entry, looked up): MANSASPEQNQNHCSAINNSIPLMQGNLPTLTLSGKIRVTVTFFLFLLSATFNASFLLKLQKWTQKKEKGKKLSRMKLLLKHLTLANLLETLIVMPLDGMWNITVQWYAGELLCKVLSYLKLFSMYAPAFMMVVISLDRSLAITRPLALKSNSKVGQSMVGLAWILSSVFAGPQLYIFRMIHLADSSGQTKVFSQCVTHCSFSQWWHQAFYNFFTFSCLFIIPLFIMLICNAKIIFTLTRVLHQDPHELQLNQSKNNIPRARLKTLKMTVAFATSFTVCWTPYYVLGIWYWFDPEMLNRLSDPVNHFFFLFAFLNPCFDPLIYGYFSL
Sequence of 5-hydroxytryptamine receptor 2A (Homo sapiens) (P28223 whole entry, looked up): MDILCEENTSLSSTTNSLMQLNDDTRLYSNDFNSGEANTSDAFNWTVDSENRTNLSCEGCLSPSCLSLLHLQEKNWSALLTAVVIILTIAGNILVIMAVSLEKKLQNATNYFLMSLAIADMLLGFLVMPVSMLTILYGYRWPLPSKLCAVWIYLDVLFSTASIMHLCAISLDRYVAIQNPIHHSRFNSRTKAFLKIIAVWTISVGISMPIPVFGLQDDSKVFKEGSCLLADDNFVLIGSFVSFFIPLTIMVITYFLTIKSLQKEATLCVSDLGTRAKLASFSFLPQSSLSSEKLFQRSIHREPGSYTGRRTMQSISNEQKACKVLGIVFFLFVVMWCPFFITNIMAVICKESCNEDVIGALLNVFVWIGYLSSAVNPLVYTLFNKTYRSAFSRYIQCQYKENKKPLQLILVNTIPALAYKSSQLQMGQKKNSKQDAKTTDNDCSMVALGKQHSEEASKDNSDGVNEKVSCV
Sequence of Muscarinic acetylcholine receptor M1 (Homo sapiens) (P11229 whole entry, looked up): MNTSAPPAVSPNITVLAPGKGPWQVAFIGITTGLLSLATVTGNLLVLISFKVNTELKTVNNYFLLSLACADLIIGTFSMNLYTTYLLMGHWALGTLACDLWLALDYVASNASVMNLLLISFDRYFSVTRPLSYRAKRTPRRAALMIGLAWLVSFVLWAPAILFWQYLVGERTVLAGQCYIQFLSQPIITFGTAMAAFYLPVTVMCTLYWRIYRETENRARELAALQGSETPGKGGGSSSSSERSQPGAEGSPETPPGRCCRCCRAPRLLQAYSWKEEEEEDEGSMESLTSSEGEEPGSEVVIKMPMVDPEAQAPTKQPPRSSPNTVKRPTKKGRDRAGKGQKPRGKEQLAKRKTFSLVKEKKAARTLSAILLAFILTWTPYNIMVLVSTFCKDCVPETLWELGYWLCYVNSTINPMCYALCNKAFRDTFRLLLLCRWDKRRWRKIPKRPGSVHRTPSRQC
Sequence of KiSS-1 receptor (Homo sapiens) (Q969F8 whole entry, looked up): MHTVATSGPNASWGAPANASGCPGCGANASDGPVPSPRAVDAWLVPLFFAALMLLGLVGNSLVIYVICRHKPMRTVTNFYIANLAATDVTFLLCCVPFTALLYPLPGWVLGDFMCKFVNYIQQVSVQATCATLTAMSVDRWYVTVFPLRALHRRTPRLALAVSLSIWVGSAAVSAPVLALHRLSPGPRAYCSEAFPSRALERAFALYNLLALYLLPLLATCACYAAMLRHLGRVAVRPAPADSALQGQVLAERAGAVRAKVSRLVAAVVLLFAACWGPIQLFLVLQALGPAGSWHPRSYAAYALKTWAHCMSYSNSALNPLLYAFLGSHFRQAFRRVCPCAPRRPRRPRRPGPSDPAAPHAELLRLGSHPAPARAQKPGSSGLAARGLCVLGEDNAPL

Consider `c1coc(-c2nc3ccccc3[nH]2)c1`, for which the Potency entry in [1], in assay [2], in [3], in [4], in assay [5] and in assay [6] was “inactive” in each case. In addition, the Potency result in [7], in assay [8], in assay [9], in assay [10], in assay [11] and in [12] was “inactive” each time. The Potency entry in assay [13], in [14], in assay [15], in [16], in assay [17] and in assay [18] was “inactive” in each case. In addition, in assay [19], the Potency entry was “inactive”.
Consider `O=c1c(C2CC(c3ccc(-c4ccc(Br)cc4)cc3)Cc3ccccc32)c(O)sc2ccccc12` (stereo not given), for which the Potency in [1] was 29.8 µM (active); in assay [9], 8.9 µM (active). In addition, the Potency result in assay [2], in assay [3], in assay [4], in assay [5], in [6] and in [7] was “inactive” throughout. In addition, the Potency entry in assay [8], in assay [10], in [11], in assay [12], in assay [13] and in assay [20] was “inactive” throughout. Besides, the Potency result in assay [16], in assay [17], in assay [18] and in assay [19] was “inactive” in each case.
Consider `Clc1ccc(C(Cl)(Cl)Cl)cc1Cl`, for which the Potency entry in [1], in assay [2], in assay [3], in [4], in assay [5] and in assay [6] was “inactive” throughout. Also, the Potency entry in assay [7], in assay [8], in assay [9], in assay [10], in assay [11] and in assay [12] was “inactive” in each case. Besides, the Potency entry in assay [13], in [20], in assay [14], in assay [15], in assay [17] and in [18] was “inactive” in each case. For the same compound, the Potency entry in assay [19] is “inactive”.
For `N#C/C=C/c1ccccc1`, the Potency result in assay [1], in [2], in assay [3], in assay [4], in [5] and in assay [6] was “inactive” in each case. The Potency result in assay [7], in assay [8], in assay [9], in assay [11], in [12] and in assay [13] was “inactive” throughout. Besides, the Potency entry in assay [20], in assay [14], in [15], in [16], in assay [17] and in [18] was “inactive” in each case. Besides, the Potency result in [19] was “inactive”.
Consider `CC(Cl)CN(C)C` (stereo not given), for which the Potency entry in [1], in [2], in assay [3], in assay [4], in assay [5] and in assay [6] was “inactive” each time. For the same compound, the Potency result in assay [7], in assay [8], in assay [9], in assay [10], in assay [11] and in assay [12] was “inactive” throughout. Also, the Potency entry in assay [13], in assay [20], in assay [14], in assay [15], in [17] and in assay [18] was “inactive” throughout.
Regarding `COC(=O)c1cc(Oc2ccc(Cl)cc2Cl)ccc1[N+](=O)[O-]`, the Potency result in assay [1], in assay [2], in [3], in [4], in assay [5] and in assay [6] was “inactive” throughout. Further, the Potency result in [7], in assay [8], in assay [9], in assay [11], in [12] and in [20] was “inactive” each time. The Potency result in assay [14], in assay [15], in assay [16], in [17], in assay [18] and in [19] was “inactive” throughout. In addition, the Potency in [13] was 0.0375 µM (active).
For the compound `O=NN(CCO)CCO`, the Potency entry in assay [1], in assay [2], in assay [3], in [4], in assay [5] and in assay [6] was “inactive” each time. The Potency entry in assay [7], in [8], in [9], in assay [10], in assay [12] and in assay [13] was “inactive” throughout. The Potency entry in assay [20], in [14], in [15], in assay [16], in assay [18] and in [19] was “inactive” throughout.
